Drawing on PubChem BioAssay (EPA / NIEHS), this text covers outcome and AC50 for 20 compounds.

Assay [1] in a line: ACEA_AR_agonist_AUC_viability: ACEA Biosciences xCELLigence Real-Time Cell Analysis on Androgen Receptor Agonism for Viability (AID 2283775).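 As to AC50: viability read 80 hours after compound addition.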 In outline:
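22Rv1 cells; impedance growth kinetics; 8-pt 1:4 dilutions from 100 uM top final, ≤0.5% DMSO; n = 2; 80 h read; AUC viability, loss-of-signal vs DMSO.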

A short description of assay [2]: ACEA_AR_antagonist_AUC_viability: ACEA Biosciences xCELLigence Real-Time Cell Analysis on Androgen Receptor Antagonism for Viability (AID 2283776).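 Also: 22Rv1 human prostate cancer cells growing on impedance electrode plates; area under impedance growth curve at 80 h after dosing as viability; hits lower the growth signal relative to DMSO meaning cytotoxicity.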 In short, it runs like this: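 22Rv1 prostate cells, continuous dosing up to 100 uM final (0.5% DMSO max), duplicate plates. Growth measured by impedance; AUC at 80 h, loss of signal vs DMSO.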
The nature of assay [3]: ACEA_ER_AUC_viability: ACEA Biosciences xCELLigence Real-Time Cell Analysis on Estrogen Receptor Agonism for Viability (AID 2283782).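 Also: hit means loss of impedance signal meaning reduced cell growth or viability.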 In outline:
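Viability endpoint: reduced impedance area under the curve relative to DMSO, recorded by real-time electrode sensing over ~80 h of continuous exposure. Duplicate plates of T47D in hormone-depleted medium; eight concentrations, 1:4 dilutions, 100 uM maximum.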

Assay [4] addresses AR (gene 367) (UniProt P10275). Kind of assay: ACEA_AR_agonist_80hr: ACEA Biosciences xCELLigence Real-Time Cell Analysis on Androgen Receptor Agonism for Proliferation (AID 2283783).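 Also: hits increase impedance growth signal above DMSO baseline.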 In outline: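 Eight concentrations, 1:4 serial dilution from a 100 uM final top, in biological duplicate. Impedance-based real-time growth of 22Rv1 cells after overnight baseline, recorded hourly and read at 80 hours. Controls: testosterone, MG132, assay media.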

Assay [5] has as its target AR (gene 367) (UniProt P10275). The experiment in a line: ACEA_AR_antagonist_80hr: ACEA Biosciences xCELLigence Real-Time Cell Analysis on Androgen Receptor Antagonism for Proliferation (AID 2283787).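 Also: 22Rv1 human prostate cancer cells with growth followed by electrical impedance; hits lower the impedance growth signal relative to DMSO.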 In outline: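 Impedance-based real-time growth of 22Rv1 prostate cells, read 80 h after dosing. Eight concentrations, 1:4 series, top 100 uM final (0.5% DMSO), n = 2; signal decrease scored against DMSO.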

Assay [6] relates to zebrafish Estrogen Receptor (ESR2B), gene 317733. Kind of assay: ATG_zfER2b_XSP1: Attagene TRANS-FACTORIAL Multi-Species (XSP1) HepG2 Assay for zebrafish Estrogen Receptor (ESR2B) (AID 2283773). In short, it runs like this:
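Medium contained 3 nM 6-alpha-fluorotestosterone. Reporter mRNA induction by exogenous zebrafish ER2b-Gal4 chimera was read 24 h post-dose in transiently transfected HepG2 cells, using RT-PCR, fluorescent labelling, HpaI digestion and capillary electrophoresis.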

The subject of assay [7] is frog Estrogen Receptor (ESR1), gene 398734. The experiment in a line: ATG_frER1_XSP1: Attagene TRANS-FACTORIAL Multi-Species (XSP1) HepG2 Assay for frog Estrogen Receptor (ESR1) (AID 2283777). In short, it runs like this:
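HepG2 cells transiently transfected with GAL4-UAS reporter units and frog ER–Gal4 chimera were dosed for 24 h with 3 nM 6-alpha-fluorotestosterone present. Reporter mRNA was measured by RT-PCR and capillary electrophoresis; gain of signal fitted versus DMSO.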

In assay [8] the test system is zebrafish Estrogen Receptor (ESR2A), gene 317734. The experiment in a line: ATG_zfER2a_XSP1: Attagene TRANS-FACTORIAL Multi-Species (XSP1) HepG2 Assay for zebrafish Estrogen Receptor (ESR2A) (AID 2283778). In short, it runs like this: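 Reporter transcripts were quantified by RT-PCR, 6-FAM labelling, HpaI digestion and capillary electrophoresis after 24 h dosing. The cells were HepG2 transiently carrying a zebrafish ER2a–Gal4 construct plus multiplexed UAS reporters; medium contained 3 nM 6-alpha-fluorotestosterone.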

Assay [9] deals with chicken Estrogen Receptor (ESR1), ESR1 (gene 396099) (UniProt P06212). Kind of assay: ATG_chERa_XSP1: Attagene TRANS-FACTORIAL Multi-Species (XSP1) HepG2 Assay for chicken Estrogen Receptor (ESR1) (AID 2283779). In outline:
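Trans-activation of an exogenous chicken ERα–Gal4 chimera read as reporter transcript (RT-PCR, fluorescent labeling, capillary electrophoresis) after 24 h compound exposure of transfected HepG2; medium held 3 nM 6-alpha-fluorotestosterone. Positive-direction fit against DMSO.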

The target of assay [10] is Estrogen receptor (Homo sapiens) (UniProt P03372). The experiment in a line: ATG_hERa_XSP1: Attagene TRANS-FACTORIAL Multi-Species (XSP1) HepG2 Assay for human Estrogen Receptor (ESR1) (AID 2283780). In short, it runs like this:
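Reporter transcripts from multiplexed GAL4-UAS units driven by NR-Gal4 chimeras in transiently transfected HepG2 were measured by RT-PCR with capillary electrophoresis 24 h post-dose, with 3 nM 6-alpha-fluorotestosterone present; gain-of-signal relative to DMSO.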

A short description of assay [11]: STM_H9_NormalizedViability: Cytotoxicity Assessment at 120 hours in the Stemina devTOX quickPredict H9 human embryonic stem cell (hESC)-based Assay (AID 2283784). In short, it runs like this:
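Viability endpoint: background-corrected CellTiter-Fluor RFU expressed relative to the 0.1% DMSO mean on each plate. Undifferentiated H9 cells were treated with daily re-dosing and media change, and loss of signal was fitted.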

The target in assay [12] is Estrogen receptor beta (Homo sapiens) (UniProt Q92731). The experiment in a line: ATG_hERb_XSP1: Attagene TRANS-FACTORIAL Multi-Species (XSP1) HepG2 Assay for human Estrogen Receptor (ESR2) (AID 2283788). In outline: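 HepG2 cells transiently transfected with multiplexed GAL4-UAS reporter units carrying chimeric human ERβ-Gal4; 24 h compound exposure with 3 nM 6-alpha-fluorotestosterone present. Reporter mRNA quantified by RT-PCR, FAM labelling and capillary electrophoresis; gain-of-signal fitted versus DMSO.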
Estrogen receptor beta (Homo sapiens), sequence (Q92731 whole entry, looked up, the tested form may be a part): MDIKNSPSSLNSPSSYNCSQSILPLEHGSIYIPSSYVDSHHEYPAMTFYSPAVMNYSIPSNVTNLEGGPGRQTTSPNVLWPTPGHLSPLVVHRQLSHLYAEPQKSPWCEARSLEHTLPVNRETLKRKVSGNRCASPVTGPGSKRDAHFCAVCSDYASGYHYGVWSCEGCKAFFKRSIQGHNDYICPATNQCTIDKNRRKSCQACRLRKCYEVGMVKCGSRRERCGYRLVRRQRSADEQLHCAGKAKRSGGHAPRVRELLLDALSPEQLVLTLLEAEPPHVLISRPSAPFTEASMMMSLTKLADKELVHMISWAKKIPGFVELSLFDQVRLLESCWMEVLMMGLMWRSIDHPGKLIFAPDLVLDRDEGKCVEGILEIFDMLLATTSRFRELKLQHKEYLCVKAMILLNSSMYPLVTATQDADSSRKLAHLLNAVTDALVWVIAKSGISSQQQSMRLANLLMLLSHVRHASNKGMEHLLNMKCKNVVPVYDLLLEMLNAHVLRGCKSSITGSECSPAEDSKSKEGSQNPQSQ

Assay [13] can be described thus: ATG_M_06_XSP1: Attagene TRANS-FACTORIAL Multi-Species (XSP1) HepG2 Assay for M06 Transcription Factor (Internal Marker) (AID 2283790). In outline:
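This background-control readout tracks M06 reporter mRNA, measured by RT-PCR and capillary electrophoresis. HepG2 cells transiently carrying the GAL4-UAS reporter panel were dosed for 24 h with 3 nM 6-alpha-fluorotestosterone added for partial AR stimulation; increases were scored relative to DMSO.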

Assay [14] in a line: ATG_M_61_XSP1: Attagene TRANS-FACTORIAL Multi-Species (XSP1) HepG2 Assay for M61 Transcription Factor (Internal Marker) (AID 2283797). In short, it runs like this: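 Background-control readout: reporter transcripts measured by RT-PCR and capillary electrophoresis 24 h after dosing transiently transfected HepG2 multi-reporter cells, with 3 nM 6-alpha-fluorotestosterone present. Fitted in the positive direction relative to DMSO.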

Assay [15] concerns the target Peroxisome proliferator-activated receptor gamma (Homo sapiens) (UniProt P37231). The experiment in a line: ATG_hPPARg_XSP1: Attagene TRANS-FACTORIAL Multi-Species (XSP1) HepG2 Assay for human Peroxisome Proliferator-activated Receptor gamma (PPARg) (AID 2283800). In short, it runs like this:
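Reporter mRNA induction, measured by RT-PCR with capillary electrophoresis 24 h after dosing, scored as gain over DMSO. Transfected HepG2 cells express exogenous NR-Gal4 chimeras driving GAL4-UAS reporters; medium includes 3 nM 6-alpha-fluorotestosterone.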

Each structure is given as a SMILES string. Inconclusive results are not listed. Active and inactive are the calls of the source. The calls were made as follows: active = hit-call score of the fitted dose curve at least 0.9, where 1 is the maximum; inconclusive = response in the unintended direction; inactive = score below 0.9.

AR (gene 367), sequence (P10275 whole entry, looked up): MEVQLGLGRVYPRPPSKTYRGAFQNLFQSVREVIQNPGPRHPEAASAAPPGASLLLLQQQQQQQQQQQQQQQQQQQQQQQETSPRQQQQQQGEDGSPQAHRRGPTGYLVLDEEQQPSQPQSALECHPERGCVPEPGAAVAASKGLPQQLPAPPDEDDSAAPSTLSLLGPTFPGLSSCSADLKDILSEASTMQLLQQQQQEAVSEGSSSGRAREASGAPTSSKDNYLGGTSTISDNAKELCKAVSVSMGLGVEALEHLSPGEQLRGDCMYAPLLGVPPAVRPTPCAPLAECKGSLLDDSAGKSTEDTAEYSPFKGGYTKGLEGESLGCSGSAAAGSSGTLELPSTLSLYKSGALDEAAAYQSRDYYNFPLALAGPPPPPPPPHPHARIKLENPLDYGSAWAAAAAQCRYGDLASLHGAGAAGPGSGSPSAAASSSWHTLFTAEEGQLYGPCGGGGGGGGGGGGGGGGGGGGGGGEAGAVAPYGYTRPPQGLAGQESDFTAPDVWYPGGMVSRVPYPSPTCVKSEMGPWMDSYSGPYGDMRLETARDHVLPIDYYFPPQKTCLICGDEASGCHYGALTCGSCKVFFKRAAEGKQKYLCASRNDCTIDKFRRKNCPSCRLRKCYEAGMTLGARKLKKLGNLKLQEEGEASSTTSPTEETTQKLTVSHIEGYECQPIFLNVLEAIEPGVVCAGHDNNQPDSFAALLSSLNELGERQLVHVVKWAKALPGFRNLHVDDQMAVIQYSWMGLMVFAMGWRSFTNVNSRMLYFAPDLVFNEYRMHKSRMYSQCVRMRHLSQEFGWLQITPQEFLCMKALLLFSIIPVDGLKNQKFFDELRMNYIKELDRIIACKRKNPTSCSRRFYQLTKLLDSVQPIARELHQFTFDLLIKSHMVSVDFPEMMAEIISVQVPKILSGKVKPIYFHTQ
Peroxisome proliferator-activated receptor gamma (Homo sapiens), sequence (P37231 whole entry, looked up, the tested form may be a part): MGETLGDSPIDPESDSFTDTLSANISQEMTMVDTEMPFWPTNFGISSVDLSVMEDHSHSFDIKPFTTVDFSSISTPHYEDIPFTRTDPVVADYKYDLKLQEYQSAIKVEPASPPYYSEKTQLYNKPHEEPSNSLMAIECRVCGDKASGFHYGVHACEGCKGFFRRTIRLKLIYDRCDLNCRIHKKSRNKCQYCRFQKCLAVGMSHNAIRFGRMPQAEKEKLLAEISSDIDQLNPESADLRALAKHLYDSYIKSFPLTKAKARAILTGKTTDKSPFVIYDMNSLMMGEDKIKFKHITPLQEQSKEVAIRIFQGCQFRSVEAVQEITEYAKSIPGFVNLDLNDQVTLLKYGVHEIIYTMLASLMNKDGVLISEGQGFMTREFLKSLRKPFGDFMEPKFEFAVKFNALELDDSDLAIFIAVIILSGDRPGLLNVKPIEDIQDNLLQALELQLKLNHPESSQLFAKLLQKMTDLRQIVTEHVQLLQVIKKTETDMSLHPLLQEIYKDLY
Estrogen receptor (Homo sapiens), sequence (P03372 whole entry, looked up, the tested form may be a part): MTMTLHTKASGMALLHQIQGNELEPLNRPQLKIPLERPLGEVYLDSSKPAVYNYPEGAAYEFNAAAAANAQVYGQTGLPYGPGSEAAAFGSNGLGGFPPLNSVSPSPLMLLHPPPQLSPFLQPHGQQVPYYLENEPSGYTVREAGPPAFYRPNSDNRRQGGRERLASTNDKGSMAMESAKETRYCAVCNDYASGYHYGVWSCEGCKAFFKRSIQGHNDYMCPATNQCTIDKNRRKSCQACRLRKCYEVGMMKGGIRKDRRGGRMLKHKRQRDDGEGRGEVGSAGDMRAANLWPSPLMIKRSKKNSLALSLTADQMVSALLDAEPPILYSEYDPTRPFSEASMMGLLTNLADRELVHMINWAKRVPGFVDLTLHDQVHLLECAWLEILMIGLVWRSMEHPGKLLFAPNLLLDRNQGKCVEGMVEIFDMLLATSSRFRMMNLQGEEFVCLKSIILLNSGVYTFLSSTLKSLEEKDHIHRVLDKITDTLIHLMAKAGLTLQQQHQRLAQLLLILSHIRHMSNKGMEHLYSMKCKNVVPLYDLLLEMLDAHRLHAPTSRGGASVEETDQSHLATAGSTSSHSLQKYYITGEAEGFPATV
chicken Estrogen Receptor (ESR1), ESR1 (gene 396099), sequence (P06212 whole entry, looked up, the tested form may be a part): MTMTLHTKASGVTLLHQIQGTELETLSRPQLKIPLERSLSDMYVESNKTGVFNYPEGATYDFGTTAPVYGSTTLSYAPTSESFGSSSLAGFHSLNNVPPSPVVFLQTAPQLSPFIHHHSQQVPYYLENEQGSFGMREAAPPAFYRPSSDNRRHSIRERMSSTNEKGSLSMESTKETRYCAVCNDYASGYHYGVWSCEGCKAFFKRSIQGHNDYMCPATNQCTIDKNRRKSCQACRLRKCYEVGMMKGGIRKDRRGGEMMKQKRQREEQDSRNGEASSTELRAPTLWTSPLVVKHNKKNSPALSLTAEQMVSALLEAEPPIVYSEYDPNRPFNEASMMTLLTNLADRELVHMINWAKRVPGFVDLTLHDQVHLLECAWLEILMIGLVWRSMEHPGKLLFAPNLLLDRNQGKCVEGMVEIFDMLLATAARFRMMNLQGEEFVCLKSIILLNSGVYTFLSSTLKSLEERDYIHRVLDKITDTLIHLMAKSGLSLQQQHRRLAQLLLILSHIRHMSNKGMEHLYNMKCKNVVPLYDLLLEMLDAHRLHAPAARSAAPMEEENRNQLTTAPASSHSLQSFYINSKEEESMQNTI

Consider `OCC(CO)(CO)CO`, for which the outcome in assay [1] was inactive.
As to `CCCc1ccccc1`, the compound was classed as inactive in assay [1], in assay [2] and in [3].
Take `c1ccc(C(O[C@@H]2CCCN(CCc3ccc4c(c3)OCO4)C2)c2ccccc2)cc1`: the AC50 was 41.3 µM (active) in assay [1] and 58.3 µM (active) in assay [2].
Take `NC(=O)N(O)[C@@H]1COc2cc(OCc3ccccc3)ccc21`: in assay [1], the compound was classed as inactive.
As for `CC(C)CC(C)O` (stereo not given), the compound was classed as inactive in assay [1] and in assay [2].
`CC(=O)c1ccccc1`: the compound was called inactive in [1] and in assay [2].
Consider `CCCCCCCC/C=C\CCCCCCCC(=O)OC[C@@H](O)[C@H]1OC[C@H](O)[C@H]1O`, for which the compound was called inactive in assay [1].
As for `CCCCCCCCCCCCCCO`, the AC50 in assay [1] and in [2] was 50 µM (active) throughout.
As to `c1ccc2c(c1)-c1cccc3c1c-2cc1ccccc13`, the figures for the AC50 in assay [1] and in [2] were 36.5 µM (active) and 4.1 µM (active), respectively.
For the compound `CCOc1ccc2[nH]cc(C(=O)NCc3ccccc3)c(=O)c2n1`, the results for the AC50 in assay [1] and in [2] were 26.1 µM (active) and 35.9 µM (active), respectively.
As for `O=C(O)c1ccc2c(c1)nc(C(=O)NC1CCN(C3CC3)CC1)n2Cc1cc(-c2ccc(Cl)s2)on1`, the concentration at half-maximal activity (AC50) in assay [1] is 18.6 µM (active); in [2], 15.8 µM (active). In assay [3], the call was inactive.
Consider `c1ccc2ncccc2c1`, for which the result in assay [1] and in assay [2] was inactive.
Regarding `NC(N)=O`, the result in assay [1] and in assay [2] was inactive.
Take `CCCCCCCCCCCCCCCCOS(=O)(=O)O`: the AC50 in [1] was 38.3 µM (active); in [2], 43.8 µM (active); with AR (gene 367) [5], 46.2 µM (active). Besides, the result (in assay [3]; with AR (gene 367) [4]) was inactive.
Consider `OC(Cn1cncn1)(Cn1cncn1)c1ccc(F)cc1F`, for which the call in assay [1] and in [2] was inactive.
In the case of `O=C(O)[C@H](O)[C@@H](O)C(=O)O`, the outcome in assay [1] and in assay [2] was inactive.
For the compound `Cc1nccn1-c1ccc(Sc2cccc(C3(C(N)=O)CCOCC3)c2)cc1`, the results for the AC50 in assay [1] and in assay [2] were 25.5 µM (active) and 24 µM (active), respectively.
For the compound `CCn1nc(C)c2c1C(=O)NCC(c1ccc(O)cc1)=N2`, the AC50 in assay [1] was 25.8 µM (active); in assay [2], 15.1 µM (active).
Take `CC(C)CCCCCCOC(=O)C1CCCCC1C(=O)OCCCCCCC(C)C` (stereo not given): in [1], the compound was classed as inactive.
For the compound `CC(C)C(=O)Nc1ccc([N+](=O)[O-])c(C(F)(F)F)c1`, the call in assay [6], in [7], in assay [8], in assay [9], in assay [10] and in assay [12] was inactive. In addition, the call in [13] and in assay [14] was inactive. The values for the AC50 in [1], in assay [11] and in assay [15] were 55.2 µM (active), 65.6 µM (active) and 21.9 µM (active), respectively.

A word on the AC50: it is the concentration at which the activity in the assay is half-maximal.
